Source: PubChem BioAssay (several laboratories)
Peg3 prom inh: Peg3 promoter activity inhibition; HeLa PEG-Prom luciferase reporter, luminescence, overnight; inhibition, % at 20 µM; 360,000 compounds, 1.7% hits;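 active = inhibition of at least 50% at 20 µM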
Mdm2 MdmX PPI: disrupts the human Mdm2-MdmX interaction; O15151+Q00987; SaOS-2 split-luciferase Mdm2/MdmX complementation, luminescence; inhibition, % at 8 µM; 330,000 compounds, 3% hits; AID 485346;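 active = inhibition of at least 50% at 8 µM in the primary screen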
Target sequence (O15151 whole entry, looked up): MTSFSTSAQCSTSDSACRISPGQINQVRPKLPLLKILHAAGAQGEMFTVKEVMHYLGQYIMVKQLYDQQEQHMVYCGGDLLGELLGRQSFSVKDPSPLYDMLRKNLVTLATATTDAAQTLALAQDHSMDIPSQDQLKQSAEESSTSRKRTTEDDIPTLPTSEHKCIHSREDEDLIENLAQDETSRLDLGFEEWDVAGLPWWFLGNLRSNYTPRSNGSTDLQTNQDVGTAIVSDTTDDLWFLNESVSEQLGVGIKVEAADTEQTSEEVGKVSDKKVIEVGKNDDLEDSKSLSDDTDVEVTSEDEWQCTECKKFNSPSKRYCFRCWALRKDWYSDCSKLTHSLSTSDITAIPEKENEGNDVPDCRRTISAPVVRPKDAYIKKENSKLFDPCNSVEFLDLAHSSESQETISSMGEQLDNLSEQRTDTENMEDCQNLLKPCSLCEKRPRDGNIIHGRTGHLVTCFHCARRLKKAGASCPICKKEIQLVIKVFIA
Target sequence (Q00987 whole entry, looked up): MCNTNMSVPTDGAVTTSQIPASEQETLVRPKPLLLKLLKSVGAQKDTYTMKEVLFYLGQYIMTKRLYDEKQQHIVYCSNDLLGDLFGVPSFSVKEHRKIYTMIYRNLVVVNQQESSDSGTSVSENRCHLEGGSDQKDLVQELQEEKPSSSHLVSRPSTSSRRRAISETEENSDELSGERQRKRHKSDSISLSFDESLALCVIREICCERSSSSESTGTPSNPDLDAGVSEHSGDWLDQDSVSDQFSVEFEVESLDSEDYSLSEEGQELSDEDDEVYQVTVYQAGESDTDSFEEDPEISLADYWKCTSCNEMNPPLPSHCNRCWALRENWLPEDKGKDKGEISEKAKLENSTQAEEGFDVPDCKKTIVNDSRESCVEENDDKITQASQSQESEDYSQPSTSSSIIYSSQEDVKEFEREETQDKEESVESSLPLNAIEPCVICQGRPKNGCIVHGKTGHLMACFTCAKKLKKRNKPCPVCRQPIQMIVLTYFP
HIF-2a block: inhibitors of HIF-2a. 786-0 RCC cells HIF-2a reporter, luciferase luminescence, overnight. inhibition, % at 18.8 µM. 360,000 compounds, 0.72% hits. AID 624352;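 active = inhibition of the luminescence signal of 40% or more relative to plate controls, in a single-dose primary screen at 18.75 µM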
ABHD5-PLIN5 inh: ABHD5-PLIN5 protein interaction inhibition; inhibition, % at 4 µM; Split G. princeps luciferase complementation, luminescence, 4 h; 360,000 compounds, 0.78% hits;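 active = inhibition above the mean inhibition across every tested compound plus 3 SD, cut at about 22% in these data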
CF NFkB block: inhibitors of cystic fibrosis induced NF-kB; KKLEB NF-kB-GFP reporter, PAF-induced, GFP fluorescence overnight; inhibition, % at 5 µM; 360,000 compounds, 0.86% hits; AID 588850;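 active = at least 50% inhibition at 5 µM, scaled per plate between neutral and stimulator controls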;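 also: PAF is a Pseudomonas aeruginosa culture filtrate used as stimulus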
KKLEB cytotox: reduces viability of KKLEB cystic fibrosis airway cells | KKLEB CF airway cells viability, ATPlite luminescence, overnight; active compounds read low; cells stimulated with P. aeruginosa culture filtrate | activity change (cytotoxicity), % at 5 µM | 360,000 compounds, 0.36% hits;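 active = corrected activity change at or below -50% at 5 µM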
A number is an active result. In the library only some 4.6% were active in any assay of this set; here they are far more common.

Screening O=C(NCc1ccco1)c1ccc2c(=O)n(CC3CCCO3)c(=S)[nH]c2c1 (stereo not drawn) returned Peg3 prom inh inactive, Mdm2 MdmX PPI inactive, HIF-2a block inactive, ABHD5-PLIN5 inh inactive, CF NFkB block inactive and KKLEB cytotox inactive.
Screening COC(=O)c1c(NC(=O)CCl)sc(C(=O)N2CCOCC2)c1C returned Peg3 prom inh inactive, Mdm2 MdmX PPI inactive, HIF-2a block inactive, ABHD5-PLIN5 inh inactive, CF NFkB block 50 and KKLEB cytotox inactive.
Screening Cc1cc(C)cc(N=Cc2ccc([N+](=O)[O-])s2)c1 returned Peg3 prom inh 51, Mdm2 MdmX PPI inactive, HIF-2a block inactive, ABHD5-PLIN5 inh inactive, CF NFkB block inactive and KKLEB cytotox inactive.
For O=C1NC(=NCc2ccccc2)S/C1=C/c1ccc(O)cc1 the results were Peg3 prom inh inactive, Mdm2 MdmX PPI inactive, HIF-2a block inactive, ABHD5-PLIN5 inh inactive, CF NFkB block 53 and KKLEB cytotox inactive.
Screening O=C(c1ccccc1F)N1CCN(c2ccc([N+](=O)[O-])c3ncccc23)CC1 returned Peg3 prom inh inactive, Mdm2 MdmX PPI inactive, HIF-2a block inactive, ABHD5-PLIN5 inh inactive, CF NFkB block inactive and KKLEB cytotox inactive.
Screening Cc1cc(C)nc(Nc2nc(C(N)CCc3ccccc3)cs2)n1 (stereo not drawn) returned Peg3 prom inh inactive, HIF-2a block inactive, ABHD5-PLIN5 inh inactive, CF NFkB block inactive and KKLEB cytotox inactive.
CC1CCCN(CCCNC(=O)c2cc3c(Cl)nc4ccccc4c3s2)C1 (stereo not drawn) was read as Peg3 prom inh 92, Mdm2 MdmX PPI inactive, HIF-2a block inactive, ABHD5-PLIN5 inh inactive, CF NFkB block inactive and KKLEB cytotox inactive.
Screening Cc1cc(C(=O)NC2CC(C)(C)Cc3c2cnn3-c2cccc(F)c2)nn1C (stereo not drawn) returned Peg3 prom inh inactive, Mdm2 MdmX PPI inactive, HIF-2a block inactive, ABHD5-PLIN5 inh inactive, CF NFkB block inactive and KKLEB cytotox inactive.
O=C(c1cccs1)N1CCN(Cc2nc(-c3ccccc3)no2)CC1 was read as Peg3 prom inh inactive, HIF-2a block inactive, ABHD5-PLIN5 inh inactive, CF NFkB block inactive and KKLEB cytotox inactive.
For N=C1S/C(=C\c2ccccc2F)C(=O)N1c1ccc(F)cc1 the results were Peg3 prom inh inactive, Mdm2 MdmX PPI inactive, HIF-2a block inactive, ABHD5-PLIN5 inh inactive, CF NFkB block inactive and KKLEB cytotox inactive.
Screening Cc1cccc2sc(NNC(=O)c3ccc(S(=O)(=O)N4CCCC(C)C4)cc3)nc12 (stereo not drawn) returned Peg3 prom inh 68, HIF-2a block inactive, ABHD5-PLIN5 inh inactive, CF NFkB block inactive and KKLEB cytotox inactive.
For CC(=O)Nc1cccc(-c2ccnc3c2CC(C)(C(=O)Nc2ccc(C(C)C)cc2)O3)c1 (stereo not drawn) the results were Peg3 prom inh 52, HIF-2a block inactive, ABHD5-PLIN5 inh inactive, CF NFkB block inactive and KKLEB cytotox inactive.
For Cc1ccc2c(=O)n3c(nc2c1)C(Cc1ccc(O)cc1)NC(=O)c1cc2ccccc2cc1-3 (stereo not drawn) the results were Peg3 prom inh 62, HIF-2a block inactive, ABHD5-PLIN5 inh inactive, CF NFkB block inactive and KKLEB cytotox inactive.
`C=CCn1c(C)cc(C(=O)COC(=O)c2ccc(N)c([N+](=O)[O-])c2)c1C` gave Peg3 prom inh inactive, Mdm2 MdmX PPI inactive, HIF-2a block inactive, ABHD5-PLIN5 inh inactive, CF NFkB block inactive and KKLEB cytotox inactive.
Screening CN(C)CCNC(=O)c1cccc2ccc(-c3ccc(-c4ccccc4)cc3)nc12 returned Peg3 prom inh 93, HIF-2a block inactive, ABHD5-PLIN5 inh inactive, CF NFkB block inactive and KKLEB cytotox inactive.
CN1OC[C@@H]2CN(S(=O)(=O)c3ccccc3)[C@H](c3ccc(-n4ccnc4)cc3)C[C@@H]21 was read as Peg3 prom inh inactive, HIF-2a block inactive, ABHD5-PLIN5 inh inactive, CF NFkB block inactive and KKLEB cytotox inactive.
For Cc1sc2ncnc(N3CCC(C(=O)Nc4ccc(C#N)cc4)CC3)c2c1C the results were Peg3 prom inh inactive, Mdm2 MdmX PPI inactive, HIF-2a block inactive, ABHD5-PLIN5 inh inactive, CF NFkB block inactive and KKLEB cytotox inactive.
For O=S(=O)(/N=C(/Nc1cccc2ccccc12)c1ccccc1)c1cccs1 the results were Peg3 prom inh inactive, Mdm2 MdmX PPI inactive, HIF-2a block inactive, ABHD5-PLIN5 inh inactive, CF NFkB block inactive and KKLEB cytotox inactive.
For CC1CCN(CCCNC(=O)c2cc3c(s2)-c2ccccc2OC3)CC1 the results were Peg3 prom inh 62, Mdm2 MdmX PPI inactive, HIF-2a block inactive, ABHD5-PLIN5 inh inactive, CF NFkB block inactive and KKLEB cytotox inactive.
For C[C@H]1CN([C@@H](C)CO)C(=O)CCCn2nncc2CO[C@@H]1CN(C)Cc1ccccc1 the results were Peg3 prom inh inactive, HIF-2a block inactive, ABHD5-PLIN5 inh inactive, CF NFkB block inactive and KKLEB cytotox inactive.
`CCCCC1(COC(=O)CCC(=O)O)C(=O)N(c2ccccc2)N(c2ccccc2)C1=O` gave Peg3 prom inh inactive, Mdm2 MdmX PPI inactive, HIF-2a block inactive, ABHD5-PLIN5 inh inactive, CF NFkB block inactive and KKLEB cytotox inactive.
`Cc1c(C(=O)N2CCN(c3ccccn3)CC2)sc2ncnc(N3CCOCC3)c12` gave Peg3 prom inh inactive, Mdm2 MdmX PPI inactive, HIF-2a block inactive, ABHD5-PLIN5 inh inactive, CF NFkB block inactive and KKLEB cytotox inactive.
`C=CCC[C@@H](Cc1ccc(F)cc1)C(=O)OC[C@H](Cc1c[nH]c2ccccc12)NC(=O)[C@@H](CC=C)CC(=O)N[C@@H](CO)Cc1ccccc1` gave Peg3 prom inh inactive, Mdm2 MdmX PPI inactive, HIF-2a block inactive, ABHD5-PLIN5 inh inactive, CF NFkB block inactive and KKLEB cytotox inactive.
For COc1cc(/C=C/C(=O)O)cc(Br)c1O the results were Peg3 prom inh inactive, Mdm2 MdmX PPI inactive, HIF-2a block inactive, ABHD5-PLIN5 inh inactive, CF NFkB block inactive and KKLEB cytotox inactive.
Screening Nc1ccc(Cn2ccc3c4c(N)nc(N)nc4ccc32)cc1 returned Peg3 prom inh 102, HIF-2a block inactive, ABHD5-PLIN5 inh inactive, CF NFkB block inactive and KKLEB cytotox inactive.
Screening O=C(O)c1ccc(-c2ccc(-c3ccccc3)cc2)s1 returned Peg3 prom inh 85, Mdm2 MdmX PPI inactive, HIF-2a block 70, ABHD5-PLIN5 inh inactive, CF NFkB block inactive and KKLEB cytotox inactive.
`OC(CNCCc1ccc(C(F)(F)F)cc1)COc1cccc2ccccc12` (stereo not drawn) gave Peg3 prom inh 90.3, Mdm2 MdmX PPI inactive, HIF-2a block inactive, ABHD5-PLIN5 inh inactive, CF NFkB block inactive and KKLEB cytotox inactive.
For N#C/C(=C\Nc1ccc2c(c1)OCCO2)c1nc(-c2ccccc2)cs1 the results were Peg3 prom inh inactive, Mdm2 MdmX PPI inactive, HIF-2a block inactive, ABHD5-PLIN5 inh inactive, CF NFkB block 77 and KKLEB cytotox -76.
